Test results: PubChem BioAssay AID624405 (Broad Institute, 2012)
Out of some 1,900 compounds screened, about 250 (13%) were called active. About 4% were inconclusive and are not listed.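 The calls were made as follows: active = fitted curve reaches 40% rescue activity at or below the top valid dose, in every test run; inconclusive = test runs disagree, some active and some inactive; inactive = every run misses the threshold or moves the wrong way.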 Not all results are given here. Results with a measured potency or affinity are listed apart.

Test: rescue of simvastatin-induced ATP loss – cell-based, C2C12 myotubes, ATP luminescence, cherry pick, dose response (AID 624405);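 also: myotubes are challenged with simvastatin at 10 µM to lower ATP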
Settings: 48 h, scaled: DMSO wells 0, geranylgeraniol wells 100; series mostly up to 19.5 µM

Row | SMILES | outcome
1 | O=C(O)CCC(C(=O)O)n1c(O)c(C2=c3ccccc3=NC2=O)sc1=S (configuration not stated) | inactive
2 | COc1ccc(C(=O)N2C[C@H]3[C@@H](c4ccccc42)[C@H](CO)N3Cc2ccccc2)cc1 | inactive
3 | C[C@H]1CN([C@@H](C)CO)C(=O)c2cccc(NC(=O)Nc3ccc(C(F)(F)F)cc3)c2O[C@@H]1CN(C)S(=O)(=O)c1ccc(Cl)cc1 | inactive
4 | C[C@H]1CCCCO[C@H](CN(C)C(=O)Nc2cccc3ccccc23)[C@@H](C)CN([C@@H](C)CO)C(=O)c2cc(NC(=O)Nc3ccc4c(c3)OCO4)ccc2O1 | inactive
5 | COc1ccc(S(=O)(=O)N2CCN(c3ccc4nnc(-c5ccccc5)n4n3)CC2)cc1 | inactive
6 | COc1ccc(-c2nc(CC(=O)O)cs2)cc1 | inactive
7 | COc1ccc(-c2noc(CCCOc3ccc(Cl)cc3Cl)n2)cc1 | inactive
8 | COc1ccc2sc(-c3ccccc3OC)c(-c3ccc(O)cc3)c2c1 | inactive
9 | C[C@@H]1CCCCO[C@@H](CN(C)S(=O)(=O)c2ccc(F)cc2)[C@@H](C)CN([C@H](C)CO)C(=O)c2cc(NC(=O)Nc3cccc4ccccc34)ccc2O1 | inactive
10 | C[C@@H]1CCCCO[C@H](CN(C)S(=O)(=O)c2cccs2)[C@H](C)CN([C@H](C)CO)C(=O)c2cc(NC(=O)Nc3ccc(F)cc3)ccc2O1 | inactive
11 | C[C@H]1CN([C@@H](C)CO)C(=O)c2cccc(NC(=O)Nc3ccc(F)cc3)c2O[C@@H]1CN(C)CC1CCCCC1 | inactive
12 | C[C@H]1CN([C@@H](C)CO)C(=O)c2cccc(NC(=O)Nc3ccc4c(c3)OCO4)c2O[C@@H]1CN(C)CC1CCCCC1 | inactive
13 | CC(=O)c1cc(C#N)c(Oc2ccc(Cl)cc2Cl)nc1C | inactive
14 | CC(=O)C1=C(O)C(=O)N(c2ccc(S(N)(=O)=O)cc2)C1c1ccccc1F (configuration not stated) | inactive
15 | C[C@@H]1CN([C@H](C)CO)C(=O)c2cc(C3=CCCCC3)cnc2O[C@@H]1CN(C)C(=O)Nc1ccc(F)cc1 | inactive
16 | Cc1noc(C)c1NC(=O)Nc1ccc2c(c1)C(=O)N([C@@H](C)CO)C[C@@H](C)[C@@H](CN(C)C(=O)Nc1cccc3ccccc13)O2 | inactive
17 | CC(O)CNc1nc2ccccc2n1-c1ncnc2sc3c(c12)CCC3 (configuration not stated) | inactive
18 | Oc1[nH]c2ccccc2c1C=NCC1CCCO1 (configuration not stated) | inactive
19 | CCOC(=O)C1=NN(C(=O)Cc2ccccc2)C(O)(c2ccc(Cl)cc2)C1 (configuration not stated) | inactive
20 | C[C@@H]1CN([C@@H](C)CO)C(=O)Cc2cc(NC(=O)Nc3cccc4ccccc34)ccc2O[C@@H]1CN(C)Cc1ccc(C(=O)Nc2ccccc2N)cc1 | inactive
21 | C[C@H]1CN([C@@H](C)CO)C(=O)Cc2cc(NC(=O)Nc3cccc4ccccc34)ccc2O[C@@H]1CN(C)Cc1ccc(C(=O)Nc2ccccc2N)cc1 | inactive

Row | SMILES | outcome
22 | C[C@@H]1CN([C@H](C)CO)C(=O)Cc2cc(NC(=O)Nc3cccc4ccccc34)ccc2O[C@H]1CN(C)Cc1ccc(C(=O)Nc2ccccc2N)cc1 | inactive
23 | C[C@@H]1CN([C@H](C)CO)C(=O)Cc2cc(NC(=O)Nc3cccc4ccccc34)ccc2O[C@@H]1CN(C)Cc1ccc(C(=O)Nc2ccccc2N)cc1 | inactive
24 | CCN(CC)C(=O)c1scc2c1OCCO2 | inactive
25 | CC1CC(c2ccccc2)n2nc(N3C(=O)c4ccccc4C3=O)nc2N1 (configuration not stated) | inactive
26 | c1ccc(CSc2nnc(-c3ccccn3)n2-c2ccccc2)cc1 | inactive
27 | Cc1nnc(SCC(=O)NCc2ccccc2)n1-c1ccccc1 | inactive
28 | COc1ccc(CN(C)C[C@@H]2Oc3ccc(NC(=O)Cc4ccccc4)cc3CC(=O)N([C@H](C)CO)C[C@H]2C)cc1 | inactive
29 | CC(=O)Nc1cccc(Nc2nc(-c3ccccc3F)nc3ccccc23)c1 | inactive
30 | CCCC(=O)NC(=S)Nc1cccc(C(C)=O)c1 | inactive
31 | CCN(C(=O)COC(=O)c1cnc(C)cn1)C1CCCCC1 | inactive
32 | Cc1cc(C)c2c(c1)/C(=N/NS(=O)(=O)c1ccccc1)CCC2 | inactive
33 | Cc1ccccc1N(CC(=O)NC1CCCC1)C(=O)CS(=O)CC(=O)Nc1ccc2c(c1)OCO2 (configuration not stated) | inactive
34 | CC(C)C(=O)Nc1cc(S(=O)(=O)N2CCOCC2)ccc1N1CCCCC1 | inactive
35 | CC1CCN(S(=O)(=O)c2ccc3ccccc3c2)CC1 | inactive
36 | OCCNCc1cccc(-c2ccccc2)c1O | inactive
37 | CC(C)Oc1ccc(C(=O)NCc2ccco2)cc1 | inactive
38 | O=C(NCc1ccco1)C1CCN(C(=O)c2cc3sccc3n2Cc2ccc(F)cc2)CC1 | inactive
39 | O=C(CN(c1ccc(F)cc1)S(=O)(=O)c1ccccc1)NCc1ccco1 | inactive
40 | O=C(c1ccco1)N1CCN(C(=O)c2cc3sccc3n2Cc2ccccc2)CC1 | inactive
41 | CCN1CCN(c2ccc(NC(=O)Cc3ccccc3)cc2)CC1 | inactive
42 | O=S(=O)(c1cccc2nsnc12)N1CCOCC1 | inactive

Row | SMILES | outcome
43 | COc1ccc(NC(=O)Nc2ccc3c(c2)C(=O)N([C@H](C)CO)C[C@@H](C)[C@@H](CN(C)Cc2ccc(C(F)(F)F)cc2)OCCCC[C@@H](C)O3)cc1 | inactive
44 | CCC(C)(NC(=O)CNC(C)=O)C(=O)NC1CCCCC1 (configuration not stated) | inactive
45 | COc1ccc(C#Cc2cnc3c(c2)C(=O)N([C@@H](C)CO)C[C@@H](C)[C@H](CN(C)C(=O)Nc2cccc(OC)c2)O3)cc1 | inactive
46 | CCOCCn1c(COc2ccccc2)nc2ccccc21 | inactive
47 | CCOC(=O)c1ccc2c(c1)nc(COc1ccc(OC)cc1)n2CC | inactive
48 | O=C(CCCCCn1c(=O)[nH]c2ccsc2c1=O)NCc1ccc(F)cc1 | inactive
49 | CCc1ccc(NC(=O)c2cc(-c3cccs3)on2)cc1 | inactive
50 | CCOC(=O)/C=C(\C)Nc1cc(C)nn1-c1ccccc1 | inactive
51 | C[C@@H]1CN([C@H](C)CO)C(=O)c2cc(NC(=O)Cc3cn(C)c4ccccc34)ccc2O[C@H]1CN(C)S(=O)(=O)c1cccs1 | inactive
52 | O=C(NCc1ccco1)C(c1ccc(F)cc1)N(Cc1cccnc1)C(=O)Cn1nnc2ccccc21 (configuration not stated) | inactive
53 | C[C@@H]1CN([C@@H](C)CO)C(=O)Cc2cc(NC(=O)CCCCCC(=O)Nc3ccccc3N)ccc2O[C@@H]1CN(C)Cc1ccc(C(F)(F)F)cc1 | inactive
54 | C[C@@H]1CN([C@@H](C)CO)C(=O)Cc2cc(NC(=O)CCCCCC(=O)Nc3ccccc3N)ccc2O[C@H]1CN(C)Cc1ccc(C(F)(F)F)cc1 | inactive
55 | C[C@@H]1CN([C@H](C)CO)C(=O)Cc2cc(NC(=O)CCCCCC(=O)Nc3ccccc3N)ccc2O[C@@H]1CN(C)Cc1ccc(C(F)(F)F)cc1 | inactive
56 | C[C@@H]1CN([C@H](C)CO)C(=O)Cc2cc(NC(=O)CCCCCC(=O)Nc3ccccc3N)ccc2O[C@H]1CN(C)Cc1ccc(C(F)(F)F)cc1 | inactive
57 | Cc1cc(C)c2c(CN3CCN(Cc4ccc5c(c4)OCO5)CC3)cc(=O)oc2c1 | inactive
58 | C[C@H](CO)N1C[C@H](C)[C@@H](CN(C)Cc2ccc(C(F)(F)F)cc2)Oc2ccc(NS(=O)(=O)c3ccc(Cl)cc3)cc2CC1=O | inactive
59 | C[C@@H]1CCCCO[C@@H](CN(C)Cc2ccc(C(F)(F)F)cc2)[C@H](C)CN([C@@H](C)CO)C(=O)c2cc(NS(=O)(=O)c3cccs3)ccc2O1 | inactive
60 | Cc1ccc(-c2cnc3c(c2)C(=O)N([C@H](C)CO)C[C@H](C)[C@@H](CN(C)C(=O)Cc2ccccc2)O3)cc1 | inactive
61 | CCC(C)(C)NC(=O)CN(C(=O)CNS(=O)(=O)c1ccccc1)c1ccccc1 | inactive
62 | COc1ccc(CN2[C@@H](CO)[C@@H]3c4ccccc4N(C(=O)c4ccccc4)C[C@@H]32)cc1 | inactive
63 | Fc1ccc(C(c2nnnn2C2CCCC2)N2CCN(Cc3ccccc3)CC2)cc1 (configuration not stated) | inactive

Row | SMILES | outcome
64 | CC(C)CC(c1nnnn1C1CCCC1)N1CCN(c2ccccc2F)CC1 (configuration not stated) | inactive
65 | Cc1ccc(NS(=O)(=O)c2ccc(C)c(C(=O)N3CCN(C)CC3)c2)cc1 | inactive
66 | Cc1ccc(-n2c(=O)cc(N3CCN(C(=O)c4ccco4)CC3)[nH]c2=O)cc1 | inactive
67 | COc1ccc(Oc2coc3c(CN(C)C)c(O)ccc3c2=O)cc1 | inactive
68 | O=C(Nc1ccc(N2CCN(C(=O)c3ccccc3)CC2)c(Cl)c1)c1ccco1 | inactive
69 | Cc1cc(N2CCN(c3nnnn3-c3ccccc3)CC2)n2ncnc2n1 | inactive
70 | C=CCSc1nnc(CSc2nc3sc4c(c3c(=O)[nH]2)CCCC4)n1-c1ccccc1 | inactive
71 | C[C@@H]1CN([C@@H](C)CO)C(=O)c2cc(C#CC3CCCCC3)cnc2O[C@H]1CN(C)C(=O)C1CCCCC1 | inactive
72 | COc1cc2c(cc1OC)C(c1cc(OC)c(OC)c(OC)c1)NCC2 (configuration not stated) | inactive
73 | C[C@@H]1CCCCO[C@H](CN(C)C(=O)Nc2cccc3ccccc23)[C@@H](C)CN([C@H](C)CO)C(=O)c2cc(NS(=O)(=O)c3ccc(Cl)cc3)ccc2O1 | inactive
74 | CCN(CC)C(=O)c1sc(N)c(C#N)c1C | inactive
75 | COc1ccc(CN(C)C[C@H]2OCCCC[C@H](C)Oc3ccc(NC(=O)NC(C)C)cc3C(=O)N([C@@H](C)CO)C[C@H]2C)cc1 | inactive
76 | CS(=O)(=O)N1CCN(c2cccc(Cl)n2)CC1 | inactive
77 | O=C(c1ccccc1CCc1ccccc1)N1CCOCC1 | inactive
78 | C[C@@H]1CCCCO[C@H](CN(C)S(=O)(=O)c2ccc(F)cc2)[C@H](C)CN([C@@H](C)CO)C(=O)c2cc(NC(=O)Cc3ccccc3)ccc2O1 | inactive
79 | Cc1ccccc1C(=O)NCc1nnc(SCC(=O)N2CCN(c3ccccc3)CC2)n1C | inactive
80 | C[C@@H]1CN([C@H](C)CO)C(=O)c2cccc(NC(=O)c3ccc(-c4nccs4)cc3)c2O[C@@H]1CN(C)C(=O)Nc1cccc2ccccc12 | inactive
81 | C[C@H]1CN([C@@H](C)CO)C(=O)Cc2cc(NC(=O)Nc3ccc4c(c3)OCO4)ccc2O[C@@H]1CN(C)Cc1ccc(-c2ccccc2)cc1 | inactive
82 | C[C@H](CO)N1C[C@H](C)[C@@H](CN(C)Cc2ccc(-c3ccccc3)cc2)Oc2ccc(NC(=O)Nc3ccc4c(c3)OCO4)cc2CC1=O | inactive
